The values below come from PubChem BioAssay (NCI).

This is part of a sample that, as a whole, favours compounds with a hit. Of some 83,000 tested, about 20% had one in any assay.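 Treatment: one concentration, 48 hours, 96-well format. Scoring: percent growth, with anything below 10 considered active.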 A number with no mark means an inactive call. Activity calls are given as the source filed them.

Test systems include NCI-H23 lung; NCI-H226 lung; NCI-H322M lung; HOP-62 NSCLC; NCI-H460 lung; HOP-92 NSCLC; NCI-H522 lung; A549/ATCC NSCLC; 786-0 renal; COLO 205 colon.
Assay in all cases: NCI-60 one-dose screen, 48 h (100 = growth as untreated, 0 = no growth, -100 = all killed)
Settings in all cases: 10 µM unless noted

On to `Nc1nc(=O)n([C@H]2C[C@H](O)[C@@H](CO)O2)cc1C=O`, for which the growth was 112% in the experiment with NCI-H23 lung; 111% with NCI-H226 lung; 110% in the experiment on NCI-H322M lung; 95.6% with HOP-62 NSCLC; 103% in the experiment with NCI-H460 lung; 57.7% in the experiment on HOP-92 NSCLC. In addition, the growth in the experiment with NCI-H522 lung was 102%; with A549/ATCC NSCLC, 103%; in the experiment with 786-0 renal, 102%; in the experiment on COLO 205 colon, 14.5%.
With `Cn1c2nc3ccccc3c-2cc2ccccc21`, the growth in the experiment with NCI-H23 lung is 44.9%; in the experiment on NCI-H226 lung it was 53%; in the experiment on NCI-H322M lung, 4.32% (active); in the experiment with HOP-62 NSCLC, 51.3%; in the experiment with NCI-H460 lung, 13.4%; in the experiment on HOP-92 NSCLC, 57.2%. Also, the growth is 41.6% in the experiment on NCI-H522 lung, 28.4% with A549/ATCC NSCLC, 38% in the experiment on 786-0 renal and 26% in the experiment on COLO 205 colon.
Regarding `Clc1ccc(CSc2nnc(-c3ccc(Cl)cc3)n2-c2ccccc2)cc1`, the growth was 79.8% with NCI-H23 lung; 46.1% in the experiment on NCI-H226 lung; 92.7% with NCI-H322M lung; 92.4% with HOP-62 NSCLC; 85.8% in the experiment with NCI-H460 lung; 89.5% in the experiment with HOP-92 NSCLC. The growth is 70.1% in the experiment on NCI-H522 lung, 80.3% in the experiment on A549/ATCC NSCLC, 59.7% in the experiment with 786-0 renal and 122% with COLO 205 colon.
Regarding `CNC(=O)c1cc(-c2ccc(NC(=S)Nc3cccc(C(F)(F)F)c3)cc2)nc2cccnc12`, the growth is 92.4% in the experiment on NCI-H23 lung; 95.8% in the experiment with NCI-H226 lung; 96.1% in the experiment on NCI-H322M lung; 102% in the experiment on HOP-62 NSCLC; 99.4% in the experiment with NCI-H460 lung; 85% in the experiment with HOP-92 NSCLC. The results for the growth in the experiment on NCI-H522 lung, with 786-0 renal and in the experiment on COLO 205 colon were 89.7%, 96.7% and 104%, respectively.
For the compound `N#Cc1c(-c2cccs2)cc(-c2cnccn2)nc1SCC(=O)N/N=C/c1ccccc1`, the growth with NCI-H23 lung is 40.8%; with NCI-H226 lung it was 50.8%; in the experiment with NCI-H322M lung, 63.5%; in the experiment on HOP-62 NSCLC, 31.1%; in the experiment with NCI-H460 lung it was 17%; with HOP-92 NSCLC it was 42.3%. Also, the growth in the experiment with NCI-H522 lung was 67.3%; with 786-0 renal, 17.9%; in the experiment with COLO 205 colon, 66.2%.
As for `Brc1ccc2[nH]cc(-c3nn4cc(-c5nccs5)nc4s3)c2c1`, the growth with NCI-H23 lung was 31.2%; with NCI-H226 lung it was 50.5%; in the experiment with NCI-H322M lung, 51.5%; with HOP-62 NSCLC, 12.8%; in the experiment with NCI-H460 lung, -45.3% (active); in the experiment with HOP-92 NSCLC, -28.1% (active). Moreover, the growth with NCI-H522 lung is 67.6%; in the experiment with 786-0 renal, -74.5% (active); in the experiment on COLO 205 colon it was 11%.
For `CCCC/C(=C\c1ccc(O)c(O)c1)C(=O)NC(Cc1ccccc1)C(=O)C(=O)NCCc1ccc(OC)cc1` (stereo not drawn), the growth with NCI-H23 lung was 92.2%; in the experiment on NCI-H226 lung, 92.7%; in the experiment on NCI-H322M lung, 100%; in the experiment on HOP-62 NSCLC, 98.2%; in the experiment on NCI-H460 lung, 102%; in the experiment with HOP-92 NSCLC, 86.2%. Besides, the growth in the experiment with NCI-H522 lung was 87.7%; with 786-0 renal it was 104%; in the experiment with COLO 205 colon it was 110%.
Consider `NC(=O)c1ncn2c(=O)n(CCF)nnc12`, for which the growth is 94.5% in the experiment with NCI-H23 lung; 68.5% in the experiment on NCI-H226 lung; 78% in the experiment on NCI-H322M lung; 53.5% in the experiment with HOP-62 NSCLC; 54.9% in the experiment with NCI-H460 lung; 99.3% with HOP-92 NSCLC. The growth with NCI-H522 lung is 82.7%; in the experiment with A549/ATCC NSCLC, 99%; in the experiment with 786-0 renal it was 61.3%; in the experiment on COLO 205 colon, 57.4%.
For `CNC(=O)c1cc(Oc2ccc3c(c2)sc2nc(-c4ccc(N(C)C)cc4)cn23)ccn1`, the growth with NCI-H23 lung is 35.5%; with NCI-H226 lung, 36.2%; with NCI-H322M lung it was 48.1%; in the experiment with HOP-62 NSCLC it was 45.4%; in the experiment on NCI-H460 lung, 8.23% (active); with HOP-92 NSCLC, 37.9%. Moreover, the growth was 3.82% (active) with NCI-H522 lung, 31% in the experiment with 786-0 renal and 8.9% (active) in the experiment with COLO 205 colon.
As for `CCOC(=O)c1cccc(NC2=C(Cl)C(=O)C(C)=C(C)C2=O)c1`, the growth in the experiment with NCI-H23 lung was 91.9%; in the experiment with NCI-H226 lung, 100%; in the experiment with NCI-H322M lung, 105%; in the experiment on HOP-62 NSCLC, 103%; in the experiment on NCI-H460 lung, 101%; with HOP-92 NSCLC it was 54.2%. Further, the growth was 95% in the experiment with NCI-H522 lung, 102% in the experiment on A549/ATCC NSCLC, 105% in the experiment with 786-0 renal and 122% with COLO 205 colon.
Regarding `CC1(C)CC[C@]2(C(=O)O)CC[C@]3(C)C(=CC[C@@H]4[C@@]5(C)CC[C@H](NOCCCN)C(C)(C)[C@@H]5CC[C@]43C)[C@@H]2C1`, the growth was 91.1% with NCI-H23 lung; 90.3% in the experiment on NCI-H226 lung; 94% with NCI-H322M lung; 102% in the experiment with HOP-62 NSCLC; 73.3% in the experiment on NCI-H460 lung; 62.3% with HOP-92 NSCLC. Besides, the growth with NCI-H522 lung was 97.2%; with A549/ATCC NSCLC, 77.9%; in the experiment with 786-0 renal, 98.6%; in the experiment with COLO 205 colon, 19.6%.
As to `C#CCN(C)CCCOc1ccc(NC(=O)CCCCCCC(=O)NO)cc1Cl`, the growth is 28.1% in the experiment on NCI-H23 lung; 63.1% in the experiment with NCI-H226 lung; 26.5% with NCI-H322M lung; 30.1% in the experiment with HOP-62 NSCLC; 25.8% with NCI-H460 lung; -14% (active) with HOP-92 NSCLC. Further, the values for the growth with NCI-H522 lung, with 786-0 renal and in the experiment with COLO 205 colon were 12.8%, 39.3% and -26.1% (active), respectively.
`O=C(/C=C/c1cccc(F)c1)c1cccc(OCCCOc2cccc(C(=O)/C=C/c3cccc(F)c3)c2)c1`: the growth in the experiment with NCI-H23 lung was 49.2%; with NCI-H226 lung, 77%; with NCI-H322M lung it was 101%; with HOP-62 NSCLC it was 132%; in the experiment with NCI-H460 lung, 96.1%; with HOP-92 NSCLC, 115%. Further, the growth with NCI-H522 lung was 83.2%; in the experiment on 786-0 renal it was 51%; in the experiment on COLO 205 colon, 82.2%.
